The values below come from PubChem BioAssay (NCI).

This is part of a sample that, as a whole, favours compounds with a hit. Of some 83,000 tested, about 20% had one in any assay.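 Cell lines were cultured in 96-well plates, exposed to a single compound concentration, and assessed for percent growth 48 hours later.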 A number with no mark means an inactive call. Active and inactive are the calls of the source. Rule for the calls: active = growth percent below 10; inactive = the rest.

For the experiment, the system named is SK-MEL-28 melanoma. The experiment in a line: NCI-60 one-dose screen, 48 h (100 = growth as untreated, 0 = no growth, -100 = all killed). The settings on record: 10 µM.
As for `CCN(CC)CCSCCN(CC)CC`, the growth was 103%. In the case of `COc1ccc([N+](=O)[O-])c(C(=O)O)c1`, the growth was 106%. Regarding `CNc1ncc(-c2ccc(C(F)(F)F)cc2)c(NC2CCCCCC2)n1`, the growth was 88%. Under `O=C(Nc1cccc(-n2cc(-c3ccncc3)c(-c3ccc(O)c(Cl)c3)n2)c1)c1ccc(N2CCOCC2)c(C(F)(F)F)c1` stands 49.7%; under `Cc1ccc(CC#N)cc1C`, 137%; under `CCOC(=O)C(NC(=O)C(Cl)Cl)C(O)c1ccccc1` (stereo unspecified), 144%. Regarding `C/C(N)=C(\C#N)C(=O)c1ccccc1`, the growth was 108%. For `Nc1ncnc2[nH]c(=O)[nH]c12`, the growth is 107%. Turning to `COc1ccc(-c2nn(-c3cccc(NC(=O)c4cccc(C(F)(F)F)c4)c3)cc2-c2ccncc2)cc1Cl`, the growth was 40.6%.

As to `Cc1ccc(S(=O)(=O)OCCN(CCOS(=O)(=O)c2ccc(C)cc2)c2c[nH]c(=O)[nH]c2=O)cc1`, the growth is 102%. Under `FC(F)(F)c1ccc(-c2cnc(-n3cc(COCCN4CCCCC4)nn3)nc2NC2CCCCCC2)cc1` stands -90.5% (active).
